Assay results: the supplement of paper PMC12067093, “Discovery and optimisation of a covalent ligand for TRIM25 and its application to targeted protein ubiquitination” (Chemical Science, 2025)
The full data set covers some 21,000 targets. This sample favours those with the largest changes.

Compound: Cc1cc(ccc1-c1ccccc1)C(=O)N1CCCN(CC1)C(=O)CCl [compound 10]
Assay: probe-labelled cysteine peptide fold change vs DMSO (competition) (log2 fold change); higher = less target engagement (more negative = stronger competition)
Settings: THP-1, incubation time: 4 h
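Also: competitive profiling in live THP-1 cells: cysteine peptides tagged with an iodoacetamide desthiobiotin (IA-DTB) probe, intensity after compound treatment relative to DMSO-treated cells.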

UniProt Q68CZ2, sequence (Q68CZ2 whole entry, looked up): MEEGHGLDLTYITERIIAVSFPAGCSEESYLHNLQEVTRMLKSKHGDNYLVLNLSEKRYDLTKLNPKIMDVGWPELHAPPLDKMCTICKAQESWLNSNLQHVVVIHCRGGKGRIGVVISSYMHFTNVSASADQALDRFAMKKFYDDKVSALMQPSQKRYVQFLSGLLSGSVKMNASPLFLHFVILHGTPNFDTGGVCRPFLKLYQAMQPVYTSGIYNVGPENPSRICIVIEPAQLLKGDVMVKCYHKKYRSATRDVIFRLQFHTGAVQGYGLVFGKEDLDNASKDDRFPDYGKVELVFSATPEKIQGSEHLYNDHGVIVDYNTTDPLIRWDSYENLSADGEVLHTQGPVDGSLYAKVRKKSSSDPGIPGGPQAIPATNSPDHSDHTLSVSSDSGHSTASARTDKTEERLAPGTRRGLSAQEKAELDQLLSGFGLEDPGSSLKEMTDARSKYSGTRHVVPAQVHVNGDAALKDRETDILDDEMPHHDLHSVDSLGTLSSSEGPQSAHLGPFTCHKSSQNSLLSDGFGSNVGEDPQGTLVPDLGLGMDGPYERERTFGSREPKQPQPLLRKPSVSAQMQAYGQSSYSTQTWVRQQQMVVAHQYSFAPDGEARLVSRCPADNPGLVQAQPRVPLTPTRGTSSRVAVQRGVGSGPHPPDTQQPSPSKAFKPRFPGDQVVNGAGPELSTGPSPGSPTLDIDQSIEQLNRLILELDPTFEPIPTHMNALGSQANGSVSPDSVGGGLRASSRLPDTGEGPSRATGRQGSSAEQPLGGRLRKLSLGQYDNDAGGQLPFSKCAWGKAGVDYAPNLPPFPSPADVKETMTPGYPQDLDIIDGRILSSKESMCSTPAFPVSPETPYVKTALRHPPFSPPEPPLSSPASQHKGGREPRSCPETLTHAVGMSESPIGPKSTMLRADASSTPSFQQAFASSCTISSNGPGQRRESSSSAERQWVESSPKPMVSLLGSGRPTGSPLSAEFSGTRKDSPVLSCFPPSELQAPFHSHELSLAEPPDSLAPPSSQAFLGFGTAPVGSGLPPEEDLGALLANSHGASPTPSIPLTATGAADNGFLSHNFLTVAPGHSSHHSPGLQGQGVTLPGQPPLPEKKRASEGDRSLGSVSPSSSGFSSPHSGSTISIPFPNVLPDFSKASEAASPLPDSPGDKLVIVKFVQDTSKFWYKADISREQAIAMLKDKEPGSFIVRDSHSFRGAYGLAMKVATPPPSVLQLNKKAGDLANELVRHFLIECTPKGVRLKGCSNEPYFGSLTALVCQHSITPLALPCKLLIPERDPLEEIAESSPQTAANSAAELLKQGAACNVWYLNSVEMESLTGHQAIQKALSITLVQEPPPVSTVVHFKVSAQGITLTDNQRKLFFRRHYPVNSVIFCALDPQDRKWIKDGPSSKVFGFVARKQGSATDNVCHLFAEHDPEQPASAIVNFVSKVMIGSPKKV
UniProt Q13596, sequence (Q13596 whole entry): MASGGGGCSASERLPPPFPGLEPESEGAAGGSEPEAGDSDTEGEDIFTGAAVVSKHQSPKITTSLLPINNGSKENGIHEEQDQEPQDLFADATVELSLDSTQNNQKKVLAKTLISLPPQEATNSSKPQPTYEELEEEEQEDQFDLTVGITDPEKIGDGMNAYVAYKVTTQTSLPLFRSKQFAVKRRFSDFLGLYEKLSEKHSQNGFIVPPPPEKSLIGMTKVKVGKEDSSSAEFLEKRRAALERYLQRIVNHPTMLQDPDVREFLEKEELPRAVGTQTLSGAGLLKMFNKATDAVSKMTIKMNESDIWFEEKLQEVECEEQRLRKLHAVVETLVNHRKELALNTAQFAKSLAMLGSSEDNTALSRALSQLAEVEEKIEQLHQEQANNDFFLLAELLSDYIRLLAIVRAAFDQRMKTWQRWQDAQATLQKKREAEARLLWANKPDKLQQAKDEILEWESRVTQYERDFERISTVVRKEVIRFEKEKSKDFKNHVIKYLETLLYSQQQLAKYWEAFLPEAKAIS
UniProt Q5TEJ8, sequence (Q5TEJ8 whole entry, looked up): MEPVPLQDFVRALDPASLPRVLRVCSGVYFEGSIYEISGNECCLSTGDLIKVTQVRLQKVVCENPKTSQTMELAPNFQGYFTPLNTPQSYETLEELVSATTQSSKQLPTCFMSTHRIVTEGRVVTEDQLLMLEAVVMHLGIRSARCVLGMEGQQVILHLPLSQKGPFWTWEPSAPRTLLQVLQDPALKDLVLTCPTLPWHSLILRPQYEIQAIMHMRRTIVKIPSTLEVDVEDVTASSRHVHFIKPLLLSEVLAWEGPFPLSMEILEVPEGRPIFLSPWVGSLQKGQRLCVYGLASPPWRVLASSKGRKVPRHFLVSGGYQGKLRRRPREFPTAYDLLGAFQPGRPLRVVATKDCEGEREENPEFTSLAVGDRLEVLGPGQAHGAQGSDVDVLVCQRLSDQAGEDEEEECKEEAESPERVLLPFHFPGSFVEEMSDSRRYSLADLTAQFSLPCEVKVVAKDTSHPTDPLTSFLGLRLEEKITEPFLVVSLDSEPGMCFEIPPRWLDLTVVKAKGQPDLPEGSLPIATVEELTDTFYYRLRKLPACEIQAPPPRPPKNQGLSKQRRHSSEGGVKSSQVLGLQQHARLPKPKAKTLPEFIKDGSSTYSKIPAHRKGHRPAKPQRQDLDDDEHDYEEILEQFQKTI
UniProt O75391, sequence (O75391 whole entry, looked up): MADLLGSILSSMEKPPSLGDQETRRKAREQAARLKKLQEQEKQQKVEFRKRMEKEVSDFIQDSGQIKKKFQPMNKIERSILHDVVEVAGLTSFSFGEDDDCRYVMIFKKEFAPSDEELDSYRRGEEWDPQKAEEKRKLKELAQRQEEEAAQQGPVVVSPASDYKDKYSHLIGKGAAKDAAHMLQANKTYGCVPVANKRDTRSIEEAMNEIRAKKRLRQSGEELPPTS
UniProt Q8N1F8, sequence (Q8N1F8 whole entry, looked up): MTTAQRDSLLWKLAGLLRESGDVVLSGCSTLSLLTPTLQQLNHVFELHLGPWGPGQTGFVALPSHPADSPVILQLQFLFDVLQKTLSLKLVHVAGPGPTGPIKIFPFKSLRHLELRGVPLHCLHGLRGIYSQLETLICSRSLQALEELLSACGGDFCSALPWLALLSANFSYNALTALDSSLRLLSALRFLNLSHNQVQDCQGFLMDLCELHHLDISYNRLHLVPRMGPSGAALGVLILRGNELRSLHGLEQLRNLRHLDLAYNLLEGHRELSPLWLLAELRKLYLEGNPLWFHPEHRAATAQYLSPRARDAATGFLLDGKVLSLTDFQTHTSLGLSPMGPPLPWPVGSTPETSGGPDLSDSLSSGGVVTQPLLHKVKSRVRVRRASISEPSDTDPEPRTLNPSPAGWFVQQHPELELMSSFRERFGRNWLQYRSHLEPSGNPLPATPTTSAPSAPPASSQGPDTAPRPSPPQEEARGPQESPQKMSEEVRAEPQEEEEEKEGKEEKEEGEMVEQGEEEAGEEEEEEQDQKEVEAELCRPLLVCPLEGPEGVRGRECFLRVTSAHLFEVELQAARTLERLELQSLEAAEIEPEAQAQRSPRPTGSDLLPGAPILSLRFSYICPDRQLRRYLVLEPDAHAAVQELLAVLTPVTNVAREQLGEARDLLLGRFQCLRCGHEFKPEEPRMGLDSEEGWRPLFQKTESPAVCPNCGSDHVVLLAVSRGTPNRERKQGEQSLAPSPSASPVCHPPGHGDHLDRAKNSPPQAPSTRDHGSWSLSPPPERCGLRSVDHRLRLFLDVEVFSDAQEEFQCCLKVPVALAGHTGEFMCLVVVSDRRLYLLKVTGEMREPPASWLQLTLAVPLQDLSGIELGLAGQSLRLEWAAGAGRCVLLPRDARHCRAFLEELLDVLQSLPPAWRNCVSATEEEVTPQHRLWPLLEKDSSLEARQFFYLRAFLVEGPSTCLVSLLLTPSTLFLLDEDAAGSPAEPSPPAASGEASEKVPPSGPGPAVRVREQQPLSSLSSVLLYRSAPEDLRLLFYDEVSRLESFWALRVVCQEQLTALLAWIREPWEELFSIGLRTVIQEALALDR
UniProt Q92844, sequence (Q92844 whole entry, looked up): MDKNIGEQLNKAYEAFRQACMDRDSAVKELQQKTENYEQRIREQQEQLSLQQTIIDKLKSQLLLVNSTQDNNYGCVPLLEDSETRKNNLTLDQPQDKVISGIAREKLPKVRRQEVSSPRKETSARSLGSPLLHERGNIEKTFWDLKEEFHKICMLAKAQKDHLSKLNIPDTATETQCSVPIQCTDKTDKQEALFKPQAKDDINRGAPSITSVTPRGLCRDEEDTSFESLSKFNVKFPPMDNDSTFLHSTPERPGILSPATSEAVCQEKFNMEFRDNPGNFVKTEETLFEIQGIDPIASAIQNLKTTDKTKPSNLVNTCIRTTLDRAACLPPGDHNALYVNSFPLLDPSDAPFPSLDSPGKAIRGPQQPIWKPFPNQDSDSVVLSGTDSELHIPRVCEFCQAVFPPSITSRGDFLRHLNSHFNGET
UniProt P61764, sequence (P61764 whole entry): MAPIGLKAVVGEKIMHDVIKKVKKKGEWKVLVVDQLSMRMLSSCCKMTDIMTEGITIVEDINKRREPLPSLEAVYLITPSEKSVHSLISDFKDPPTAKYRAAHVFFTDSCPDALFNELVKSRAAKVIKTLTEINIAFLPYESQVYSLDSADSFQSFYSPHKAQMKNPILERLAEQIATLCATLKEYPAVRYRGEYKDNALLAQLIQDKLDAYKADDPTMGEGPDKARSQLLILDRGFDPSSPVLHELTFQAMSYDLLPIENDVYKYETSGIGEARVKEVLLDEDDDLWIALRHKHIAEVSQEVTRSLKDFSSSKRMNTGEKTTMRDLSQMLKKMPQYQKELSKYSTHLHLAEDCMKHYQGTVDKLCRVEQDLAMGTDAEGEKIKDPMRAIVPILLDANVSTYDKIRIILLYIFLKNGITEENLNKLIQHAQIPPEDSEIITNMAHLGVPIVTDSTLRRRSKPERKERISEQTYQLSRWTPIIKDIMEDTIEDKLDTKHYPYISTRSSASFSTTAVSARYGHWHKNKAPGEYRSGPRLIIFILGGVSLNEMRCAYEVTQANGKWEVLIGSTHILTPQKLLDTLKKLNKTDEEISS

Target	probe-labelled cysteine peptide fold change (10 µM)	probe-labelled cysteine peptide fold change (50 µM)
SP9_P0CG40_308_ATCDCPNCQEAER<|>SP8_Q8IXZ3_332_ATCDCPNCQEAER (UniProt Q8IXZ3+P0CG40)	0.0559	0.393
SORD_Q00796_301_YCNTWPVAISMLASK (UniProt Q00796)	0.251	0.115
TET2_Q6N021_784_VEECFHGENQYSK (UniProt Q6N021)	-0.295	-0.385
TES_Q9UGI8_164_CHELSPR (UniProt Q9UGI8)	-0.162	-0.0644
SRPRB_Q9Y5M8_246_EFEFSQLPLKVEFLECSAK (UniProt Q9Y5M8)	-0.354	-1.1
SORD_Q00796_179_VLVCGAGPIGMVTLLVAK (UniProt Q00796)	-0.0988	-1.77
SNX1_Q13596_318_LQEVECEEQR (UniProt Q13596)	-0.177	-0.146
TDRD7_Q8NHU6_77_SGEITCYAMACTETAR (UniProt Q8NHU6)	-0.0811	-1.42
TOR4A_Q9NXH8_230_HHCPEAR (UniProt Q9NXH8)	-0.165	0.0719
TBCCD1_Q9NVR7_337_CNESFIYLLSPLR (UniProt Q9NVR7)	0.178	0.422
STK11_Q15831_210_ISDLGVAEALHPFAADDTCR (UniProt Q15831)	-0.252	-0.136
SORD_Q00796_165_LPDNVTFEEGALIEPLSVGIHACR (UniProt Q00796)	0.00881	0.188
TOE1_Q96GM8_371_KQVCGDSIKPEETEQEVAADETR (UniProt Q96GM8)	-0.0655	-0.661
TARS2_Q9BW92_322_IGKEQELFFFHELSPGSCFFLPR (UniProt Q9BW92)	-0.0453	-0.425
SYK_P43405_597_MGCPAGCPR (UniProt P43405)	0.0815	-0.138
TIMELESS_Q9UNS1_96_LMVNLTQPALLCFGNLPK (UniProt Q9UNS1)	0.247	-1.08
SNX6_Q9UNH7_149_TVAMHEVFLCR (UniProt Q9UNH7)	-0.37	-1.4
SPAG7_O75391_101_SILHDVVEVAGLTSFSFGEDDDCR (UniProt O75391)	-0.0328	-0.0999
TEP1_Q99973_692_TVLVYLTDANADRLCPK (UniProt Q99973)	-0.328	-0.442

Target	probe-labelled cysteine peptide fold change (10 µM)	probe-labelled cysteine peptide fold change (50 µM)
THEMIS2_Q5TEJ8_355_DCEGEREENPEFTSLAVGDR (UniProt Q5TEJ8)	-0.0936	0.194
TESC_Q96BS2_213_FLNMETMALCH (UniProt Q96BS2)	-0.431	-1.46
SNX6_Q9UNH7_347+348_DVLQAETSQQLCCQK (UniProt Q9UNH7)	-0.288	-0.619
SOS1_Q07889_838_CIVETENLEER (UniProt Q07889)	0.113	0.392
TANK_Q92844_318_TKPSNLVNTCIR (UniProt Q92844)	-0.257	-0.558
SUZ12_Q15022_494_IDVSINECYDGSYAGNPQDIHR (UniProt Q15022)	0.105	0.302
TARS_P26639_261_CGPLIDLCR (UniProt P26639)	0.0971	0.248
THOC5_Q13769_282_HLPPPLYVLFVQATAYGQACDK (UniProt Q13769)	0.435	1.48
STXBP1_P61764_110_AAHVFFTDSCPDALFNELVK (UniProt P61764)	0.24	0.527
TONSL_Q96HA7_231_ECAHTMR (UniProt Q96HA7)	-0.316	-1.42
STK11IP_Q8N1F8_707+710_TESPAVCPNCGSDHVVLLAVSR (UniProt Q8N1F8)	0.0186	0.166
TNS3_Q68CZ2_512_DRETDILDDEMPHHDLHSVDSLGTLSSSEGPQSAHLGPFTCHK (UniProt Q68CZ2)	-0.555	-1.66
TLN1_Q9Y490_1363_ECDNALRELETVR (UniProt Q9Y490)	-0.431	-1
ST14_Q9Y5Y6_268_SFDLASCDER (UniProt Q9Y5Y6)	-0.0626	-1.09
STX12_Q86Y82_29_DFSSIIQTCSGNIQR (UniProt Q86Y82)	0.143	0.0626
TLE1_Q04724_621_QFQGHTDGASCIDISNDGTK<|>TLE4_Q04727_624_QFQGHTDGASCIDISNDGTK (UniProt Q04727+Q04724)	-0.231	-0.0783
TDRD7_Q8NHU6_1029_CNQWSEEASMVFR (UniProt Q8NHU6)	-0.175	-0.845
THUMPD1_Q9NXG2_31_CDAGGPR (UniProt Q9NXG2)	0.347	1.08
